High-throughput results from PubChem.
Sampled rows, rich in hits. Any-hit rate of the full collection: about 2.3%.
proKLK7 act: proKLK7 zymogen activators, primary screen, biochemical, fluorescence intensity | purified proKLK7, EDANS-DABCYL substrate fluorescence; 100% is mature enzyme control, 0% vehicle | activation, % at 7 µM | 0.9% of 370,000 active | AID 652039, 2013;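 active = activation above the mean of all tested compounds plus 3 SD, computed per campaign excluding outliers beyond control limits, cut at about 13% in these data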
Target sequence (P49862 whole entry, looked up): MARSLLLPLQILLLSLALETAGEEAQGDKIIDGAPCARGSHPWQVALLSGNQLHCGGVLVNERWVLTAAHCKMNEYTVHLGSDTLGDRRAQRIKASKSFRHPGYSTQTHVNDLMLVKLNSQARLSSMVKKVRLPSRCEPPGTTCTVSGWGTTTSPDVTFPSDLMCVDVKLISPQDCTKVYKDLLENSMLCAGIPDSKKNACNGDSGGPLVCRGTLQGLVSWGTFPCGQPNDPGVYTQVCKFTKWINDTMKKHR
V-ATPase pH: regulators of yeast V-ATPase proton pumping, primary screen, pHLuorin cytosolic pH fluorescence; response, % at 10 µM; S. cerevisiae; AID 504577, 2011; 0.37% of 350,000 active; in the data active = response mostly above about 7.3%, no sharp cut-off; inactive = mostly below about 5.4%; also: actives read high
ADAM17 inh: ADAM17 inhibitors, primary screen, biochemical, QFRET. 0.83% of 370,000 active. recombinant ADAM17, EDANS/DABCYL FRET peptide cleavage. inhibition, % at 6.95 µM;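 active = inhibition above the mean of compounds lying between control limits plus 3 SD, set per campaign, cut at about 8.5% in these data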;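 also: 0% = DMSO-only wells as the low control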
ADAM10 inh: human ADAM10 inhibitors, primary screen, biochemical, QFRET, HTS | Disintegrin and metalloproteinase domain-containing protein 10 (Homo sapiens), O14672 | recombinant ADAM10, EDANS/DABCYL FRET peptide cleavage, 3 h | inhibition, % at 7 µM | 0.62% of 370,000 active;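 active = inhibition above a per-campaign cutoff equal to the mean of compounds falling between control-based bounds plus 3 SD, cut at about 20% in these data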;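 also: 0% = DMSO wells while the 100% control is not disclosed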
KLK7 act conf: proKLK7 zymogen activators, confirmation, biochemical, fluorescence intensity, triplicate. shares compounds with proKLK7 act. purified proKLK7, EDANS-DABCYL substrate fluorescence; scaled: vehicle 0, mature enzyme 100. activation, % at 7 µM. 68% of 3,200 active. AID 686949, 2013;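 active = activation, as change over the incubation, above the mean of all tested compounds plus 3 SD, cut at about 13% in these data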
EDANS-DABCYL int: EDANS-DABCYL substrate optical interference, artefact control for kallikrein-7 zymogen activator project, biochemical, fluorescence intensity, high throughput. AID 686952, 2013. activation, % at 7 µM. no enzyme, 4 h; solvent 0%, active enzyme control 100%. 80% of 3,200 active. shares compounds with proKLK7 act;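 active = activation above the all-compound mean plus 3 SD, ignoring values outside control-based bounds, cut at about 4.8% in these data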;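 also: value is the 4 h activation minus the activation read at time zero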
EDANS interf: optically interferes with EDANS-DABCYL fluorescence, kallikrein-7 activator counter-screen; EC50, µM; 20% of 250 active; EDANS-DABCYL peptide fluorescence interference, no enzyme; shares compounds with proKLK7 act;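 active = compounds that raise the fluorescence signal in this interference counterscreen, with EC50 at or below 10 µM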;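 also: intact quenched peptide substrate alone read at 355 nm excitation and 520 nm emission; signal is fluorescence gain from T0 to T4 after four hours at room temperature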
An asterisk follows results filed as active.

Cc1coc2cc3oc(=O)c(Cc4ccccc4)c(C)c3cc12 was read as proKLK7 act -6, V-ATPase pH -2, ADAM17 inh -33 and ADAM10 inh -120.
For O=C(Nc1ccccc1)c1ccccc1N=Cc1cccc(O)c1 the results were proKLK7 act 32*, V-ATPase pH 2, ADAM17 inh -247, ADAM10 inh inactive, KLK7 act conf 15* and EDANS-DABCYL int 17*.
`CCCCN(C)C1=Nc2cccc3cccc1c23` gave proKLK7 act 60*, V-ATPase pH -2, ADAM17 inh -40, ADAM10 inh -123, KLK7 act conf 12 and EDANS-DABCYL int 12*.
Screening CCCCOCC1CN(CCCC)S(=O)(=O)c2c(NCc3cc(OC)c(OC)c(OC)c3)cccc2O1 (stereo unspecified) returned proKLK7 act 0, ADAM17 inh 1 and ADAM10 inh -3.
`Cc1ccc(NC(=O)CN2C(=O)S/C(=C\c3cc(C)n(C)c3C)C2=O)cc1` gave proKLK7 act 20*, V-ATPase pH 1, ADAM17 inh -1, ADAM10 inh -2, KLK7 act conf 7 and EDANS-DABCYL int 0.
`CC(C)[C@H](NS(=O)(=O)c1ccc(F)cc1F)C(=O)N1CCC[C@H]1C(=O)NCCc1ccccc1Cl` gave proKLK7 act 1, ADAM17 inh -4 and ADAM10 inh -1.
`C[C@H](O)[C@@H]1C(=O)N2CCc3c([nH]c4ccccc34)[C@@H]2C[C@@H]1N(C)Cc1ccc2c(c1)OCO2` gave proKLK7 act 26*, V-ATPase pH 4, ADAM17 inh -197, ADAM10 inh inactive, KLK7 act conf 4 and EDANS-DABCYL int 3.
For CC1=C(C#N)C(c2cccnc2)C2=C(CC(c3ccc(Cl)cc3)CC2=O)N1 (stereo unspecified) the results were proKLK7 act 13*, V-ATPase pH -5, ADAM17 inh -496, ADAM10 inh inactive, KLK7 act conf 2 and EDANS-DABCYL int 9.2*.
COC(=O)Cc1c(C)c2cc(Cl)c(OC(=O)c3ccco3)cc2oc1=O was read as proKLK7 act 88*, V-ATPase pH 3, ADAM17 inh inactive, ADAM10 inh inactive, KLK7 act conf 397* and EDANS-DABCYL int 432*.
`C=CCN1C(C(=O)OC)CN(Cc2cn(CCC3OCCO3)nn2)CCS1(=O)=O` (stereo unspecified) gave proKLK7 act 1, ADAM17 inh -5 and ADAM10 inh -7.
`COc1cccc(CNC(=O)c2cccc(S(=O)(=O)N3CCN(c4ccc(F)cc4)CC3)c2)c1` gave proKLK7 act -1, V-ATPase pH -1, ADAM17 inh 5 and ADAM10 inh 18.
CCN(CC)C(=O)C1CCCN(Cc2ccc3ccccc3c2)C1 (stereo unspecified) was read as proKLK7 act 0, V-ATPase pH 0, ADAM17 inh -1 and ADAM10 inh 14.
O=C(Nc1ccc(F)cc1)Nc1c(-c2ccccc2)nc2ncccn12 was read as proKLK7 act 8, ADAM17 inh -95 and ADAM10 inh -309.
Screening Cc1ccc(-c2cc(C(=O)NCc3ccco3)c3ccccc3n2)o1 returned proKLK7 act 18*, V-ATPase pH 6, ADAM17 inh -183, ADAM10 inh inactive, KLK7 act conf -11 and EDANS-DABCYL int -2.
`CCC(C)(C)C(=O)N1CCC(C(=O)NC2CCCc3ccccc32)CC1` (stereo unspecified) gave proKLK7 act 0, ADAM17 inh 0 and ADAM10 inh -1.
`CCOC(=O)CSc1nc2nc(Cl)c(Cl)nc2[nH]1` gave proKLK7 act 36*, V-ATPase pH 1, ADAM17 inh inactive, ADAM10 inh inactive, KLK7 act conf 30* and EDANS-DABCYL int 31*.
O=C(Nc1ccc(F)cc1F)c1cc(-c2ccc(Cl)cc2)nc2ccccc12 was read as proKLK7 act 0, ADAM17 inh 2 and ADAM10 inh -8.
For COc1ccccc1N=c1oc2cc(O)ccc2cc1C(=O)NCC1CCCO1 (stereo unspecified) the results were proKLK7 act 74*, V-ATPase pH -1, ADAM17 inh inactive, ADAM10 inh inactive, KLK7 act conf 21* and EDANS-DABCYL int 22*.
Screening N#Cc1c(N)n(-c2cccc(O)c2)c2nc3ccccc3nc12 returned proKLK7 act 117*, V-ATPase pH -2, ADAM17 inh inactive, ADAM10 inh inactive, KLK7 act conf 42* and EDANS-DABCYL int 47*.
CC(=O)C1=C(C)N(Cc2ccc(F)cc2)C(=S)NC1c1ccccc1 (stereo unspecified) was read as proKLK7 act 0, ADAM17 inh -2 and ADAM10 inh 0.
Screening CC1(C)Cc2ccccc2-c2nc(NCCCO)[nH]c(=O)c21 returned proKLK7 act 39*, V-ATPase pH 1, ADAM17 inh inactive, ADAM10 inh inactive, KLK7 act conf -1 and EDANS-DABCYL int -8.
For COc1ccc(O)c(-c2c(-c3ccc(Cl)cc3)n[nH]c2C)c1 the results were proKLK7 act 0, V-ATPase pH 3, ADAM17 inh 0 and ADAM10 inh 4.
